Experimental data reported in PubChem BioAssay (EPA / NIEHS).
Several values for one entry are separate records, joined by “and”; a condition that tells them apart may be missing. Identical values can stand only once. Results filed as inconclusive are left out. A structure can be active in one record and inactive in another. Activity calls are given as the source filed them. The calls were made as follows: active = hit-call score of the fitted dose curve at least 0.9, where 1 is the maximum; inconclusive = response in the unintended direction; inactive = score below 0.9.

Assay: TOX21_p53_BLA_p3_viability: Viability Assessment in the Tox21 HCT-116 p53 Agonism Beta-lactamase Assay, Phase 3 (AID 2283593);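 also: cells exposed to compound for 16 h before reading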
From the text: TOX21_p53_BLA_p3 is a cell-based, single-readout assay that uses HCT116, a human intestinal cell line, […] in a 1536-well plate.TOX21_p53_BLA_p3_viability is an assay readout measuring cellular ATP content and detected with CellTiter-Glo Luciferase-coupled ATP quantitation.TOX21_p53_BLA_p3_viability used a type of viability reporter where loss-of-signal activity can be used to understand changes in the cell viability. Furthermore, this assay endpoint can be referred to as a secondary readout, because this assay has produced multiple assay endpoints where this one serves a viability function. To generalize the intended target to other relatable targets, this assay endpoint is annotated to the cell cycle intended target family, where the subfamily is cytotoxicity.
Thawing Method: Place 14 mL of pre-warmed thaw medium into a 15 mL of conical tub. Remove the vial of cells to be thawed from liquid nitrogen and thaw rapidly by placing at 37C in a water bath with gentle agitation for 1-2 minutes. Decontaminate the vial by wiping with 70% ethanol before opening in a biological safety cabinet. Transfer the vial contents drop-wise into 14 mL of thaw medium in a sterile 15-mL conical tub. Centrifuge cells at 900 rpm for 4 minutes and resuspend in thaw medium. Transfer contents to the T75 tissue culture flask containing Thaw Medium and place flask in a humidified 37C/5% CO2 incubator. Switch to growth medium at first passage.Propagation Method: Aspirate medium, rinse once in DPBS, add 0.25% Trypsin/EDTA and swirl to coat the cell evenly. Add an equal volume of Growth Medium to inactivate Trypsin after 2-3 minutes incubation at 37C. Centrifuge cells at 900 rpm for 4 minutes and resuspend in growth medium. Cell should be passage or fed at least twice a week.Assay Protocol: Harvest cells from culture in growth medium and resuspend in assay medium. 2.2 Dispense 4000 cells/5 uL/well into 1536-well black/clear bottom plates using a Multidrop dispenser. After the cells were incubated at 37C for 5 hours, 23 nL of compounds dissolved in DMSO were transferred to the assay plate by a PinTool resulting in a 217-fold dilution. Incubate the plates for 16 hours at 37C, 5% CO2. Add 1 uL of 6X LiveBLAzer FRET B/G (CCF4-AM) Substrate Mixture to each well using a BioRAPTR dispenser and incubate the plates at room temperature for 2 hours. Measure fluorescence intensity at 460 and 530 nm emission and 405 nm excitation by an Envision detector. Data is expressed as the ratio of 460nm/530nm emissions. Add 4 uL of Cell-titer Glo to each well using BioRAPTR and incubate the plates at room temperature for […]. For cell viability readout that measures cytotoxicity, 4 ul/well of CellTiter-Glo reagent was added into the assay plates using a Flying Reagent Dispenser. After 30 min incubation at room temperature, the luminescence intensity in the plates was measured using a ViewLux plate reader.

SMILES | AC50 | outcome
Cc1oc(-c2ccccc2)nc1CCOc1ccc(C[C@H](Nc2ccccc2C(=O)c2ccccc2)C(=O)O)cc1 | 10.7 µM (active) | –
O=c1c(-c2ccc(O)cc2)coc2cc(O)ccc12 | – | inactive
O=C(O)Cc1cc(I)c(Oc2cc(I)c(O)c(I)c2)c(I)c1 | 46.1 µM (active) | –
CC(=O)NC1(c2cccc(F)c2)CCN(CC[C@@]2(c3ccc(Cl)c(Cl)c3)CN(c3ccccc3)C(=O)CO2)CC1 | 66.9 µM (active) | –
C=C(C)C(=O)OCCC(F)(F)C(F)(F)C(F)(F)C(F)(F)C(F)(F)C(F)(F)F | – | inactive
COc1ccc([N+](=O)[O-])cc1N | – | inactive
CC(C)(C)c1ccc(O)c(C(C)(C)C)c1 | 63.6 µM (active) and 86.7 µM (active) | –
CC(C)(C)c1cccc(C(C)(C)C)c1O | – | inactive
Cc1cc(CCN2CCN(c3nsc4ccccc34)CC2)cc2c1NC(=O)CC2(C)C | 19.9 µM (active) | –
ClC1=C(Cl)C(Cl)(Cl)C(Cl)=C1Cl | 5.7 µM (active) and 3.42 µM (active) | –
CN1CCN(c2ccccc2/C=C2\SCCN(c3ccc(Cl)c(Cl)c3)C2=O)CC1 | 77.6 µM (active) | –
CC(O)CO (stereo unspecified) | – | inactive
O=C1OC2(c3ccccc31)c1cc(Br)c(O)c(Br)c1Oc1c2cc(Br)c(O)c1Br | – | inactive
CC1=C(/C=C/C(C)=C/C=C/C(C)=C/C(=O)O)C(C)(C)CCC1 | 47.8 µM (active) | inactive
CC[C@H](c1ccc(O)cc1)[C@@H](CC)c1ccc(O)cc1 | – | inactive
CCc1ccc(CCOc2ccc(CC3SC(=O)NC3=O)cc2)nc1 (stereo unspecified) | – | inactive
NC(=O)N(O)[C@@H]1C=C[C@H](Oc2cccc(Oc3ccc(F)cc3)c2)C1 | – | inactive
COC(=O)CCCCC(=O)OC | – | inactive
Cc1ccc(S(=O)(=O)O)c(C)c1 | – | inactive

SMILES | AC50 | outcome
c1ccc2cc3c(ccc4ccccc43)cc2c1 | – | inactive
CC(=O)CC(C)(C)O | – | inactive
O=[N+]([O-])c1ccc(O)cc1 | – | inactive
c1ccc2c(c1)Cc1ccccc1-2 | – | inactive
N#C[C@@H]1CC(F)(F)CN1C(=O)CNC1CC2CCC(C1)N2c1ncccn1 (stereo partly specified) | – | inactive
CCC(C)(C)C1CCC(O)CC1 (stereo unspecified) | – | inactive
CCCCCCCCCCCCN1CCCC1=O | 69.8 µM (active) | –
CC#C[C@]1(O)CC[C@H]2[C@@H]3CCC4=CC(=O)CCC4=C3[C@@H](c3ccc(N(C)C)cc3)C[C@@]21C | – | inactive
CCCCCCCCCCCCCC[N+](C)(C)C | 37.5 µM (active) | inactive
CCCOc1sc(C(=O)N2CCC(c3cc(CN)ccc3F)CC2)c(C)c1Br | 80 µM (active) | –
C[C@@H]1C[C@H]2[C@@H]3CCC4=CC(=O)C=C[C@]4(C)[C@@]3(F)[C@@H](O)C[C@]2(C)[C@@]1(O)C(=O)COP(=O)(O)O | – | inactive
Oc1cccc(O)c1 | – | inactive
CCCCCCCC(=O)O | – | inactive
CCCCCCCCCCCCCCCS(=O)(=O)Oc1ccccc1 | – | inactive
CCCCCCC(=O)O | – | inactive
CC(C)(C)c1cc(C(C)(C)C)c(O)c(C(C)(C)C)c1 | – | inactive
CCc1nn(C2CCCCC2)c2cc(C3(C#N)CCC(C(=O)O)CC3)ccc12 (stereo unspecified) | – | inactive
CCCOC(=O)c1ccc(O)cc1 | – | inactive
CC(C)(C)CC(C)(C)c1ccc(O)c(-n2nc3ccccc3n2)c1 | 38.6 µM (active) | inactive
